Results reported in the supplement of paper PMC12494721.
Counter-ions that a name gives are not always drawn.

Tests used:
Conditions in all cases: incubation time: 27 h, anaerobic, 37 °C;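 for the amine columns active = adjusted P below 0.05 in both replicates with a change the same way and a mean fold change under 0.8 or over 1.25; inactive = the rest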
[1] = tested on: Clostridium sporogenes DSM 1664; assay: growth (OD595) fold change vs plate DMSO controls (fold change (ratio)); higher = more growth
How it was run: (§1)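 Absorbance at 595 nm was read after shaking the anaerobic mGAM cultures, which had grown in 96-well plates for 27 h at 37 °C. After blank subtraction and background correction against 20 µM compound solutions in water, a calibration factor of 5 gave OD values. Growth is the fold change against the median of the plate's DMSO controls. Values are the mean of 2 biological replicates, with fold changes above 1.5 set to NA.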

Escherichia coli IAI1 [2] = assay: as above
How it was run: as §1

[3] = tested on: Klebsiella aerogenes DSM 30053; assay: as above
How it was run: as §1

[4] = tested on: Ruminococcus gnavus DSM 108212; assay: as above
How it was run: as §1

[5] = tested on: Klebsiella aerogenes DSM 30053; assay: fold change of Histamine concentration vs plate DMSO controls (fold change (ratio)); higher = more amine produced, active = hit call of the paper (significant change in both replicates, either direction)
How it was run: (§2)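 In 80 µL wells, cultures of four gut bacterial strains in mGAM started at OD 0.1 before a 1:1 dilution and grew anaerobically at 37 °C for 27 h. Compounds were added to 20 µM final, except sweeteners at 50 µM final. After extraction of whole cultures with cold acetonitrile/methanol plus 0.1% formic acid and centrifugation, amines were measured by LC–triple-quadrupole MS in dynamic MRM mode against external calibration curves, with within-batch drift correction. Values give fold change over DMSO controls on the same plate, averaged across 2 biological replicates.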

[6] = tested on: Clostridium sporogenes DSM 1664; assay: fold change of Tryptamine concentration vs plate DMSO controls (fold change (ratio)); higher = more amine produced, active = hit call of the paper (significant change in both replicates, either direction)
How it was run: as §2

[7] = tested on: Ruminococcus gnavus DSM 108212; assay: as above
How it was run: as §2

Escherichia coli IAI1 [8] = assay: fold change of Putrescine concentration vs plate DMSO controls (fold change (ratio)); higher = more amine produced, active = hit call of the paper (significant change in both replicates, either direction)
How it was run: as §2

[9] = tested on: Klebsiella aerogenes DSM 30053; assay: as above
How it was run: as §2

Escherichia coli IAI1 [10] = assay: fold change of Cadaverine concentration vs plate DMSO controls (fold change (ratio)); higher = more amine produced, active = hit call of the paper (significant change in both replicates, either direction)
How it was run: as §2

[11] = tested on: Klebsiella aerogenes DSM 30053; assay: as above
How it was run: as §2

[12] = tested on: Ruminococcus gnavus DSM 108212; assay: fold change of 2-Phenylethylamine concentration vs plate DMSO controls (fold change (ratio)); higher = more amine produced, active = hit call of the paper (significant change in both replicates, either direction)
How it was run: as §2

SMILES: CCOC(=O)c1c(N)sc2c1CCN(Cc1ccccc1)C2 [Tinoridine hydrochloride] (20 µM)
- growth [1]: 1.15
- growth (Escherichia coli IAI1 [2]): 0.977
- growth [3]: 0.967
- growth [4]: 1.14
- fold change of Histamine concentration [5]: 1.03 (inactive)
- fold change of Tryptamine concentration [6]: 0.982 (inactive)
- fold change of Tryptamine concentration [7]: 0.922 (inactive)
- fold change of Putrescine concentration (Escherichia coli IAI1 [8]): 1.01 (inactive)
- fold change of Putrescine concentration [9]: 1 (inactive)
- fold change of Cadaverine concentration (Escherichia coli IAI1 [10]): 0.954 (inactive)
- fold change of Cadaverine concentration [11]: 0.976 (inactive)
- fold change of 2-Phenylethylamine concentration [12]: 0.875 (inactive)

SMILES: Nc1nc2[nH]cc(CCc3ccc(C(=O)N[C@@H](CCC(=O)O)C(=O)O)cc3)c2c(=O)[nH]1 [Pemetrexed disodium] (20 µM)
- growth [1]: 1.11
- growth (Escherichia coli IAI1 [2]): 1.25
- growth [3]: 0.529
- fold change of Histamine concentration [5]: 0.471 (inactive)
- fold change of Tryptamine concentration [6]: 1.04 (inactive)
- fold change of Tryptamine concentration [7]: 0.788 (inactive)
- fold change of Putrescine concentration (Escherichia coli IAI1 [8]): 1.07 (inactive)
- fold change of Putrescine concentration [9]: 0.577 (inactive)
- fold change of Cadaverine concentration (Escherichia coli IAI1 [10]): 0.876 (inactive)
- fold change of Cadaverine concentration [11]: 0.663 (inactive)
- fold change of 2-Phenylethylamine concentration [12]: 0.811 (inactive)

SMILES: Cc1cc(C(C)(C)CC(C)(C)C)ccc1OCCOCC[N+](C)(C)Cc1ccccc1 [Methyl benzethonium chloride] (20 µM)
- growth [1]: 0.896
- growth (Escherichia coli IAI1 [2]): 1.13
- growth [3]: 1.04
- fold change of Histamine concentration [5]: 1.11 (inactive)
- fold change of Tryptamine concentration [6]: 0.948 (inactive)
- fold change of Tryptamine concentration [7]: 0.726 (active)
- fold change of Putrescine concentration (Escherichia coli IAI1 [8]): 1.05 (inactive)
- fold change of Putrescine concentration [9]: 1.01 (inactive)
- fold change of Cadaverine concentration (Escherichia coli IAI1 [10]): 1.04 (inactive)
- fold change of Cadaverine concentration [11]: 0.985 (inactive)
- fold change of 2-Phenylethylamine concentration [12]: 0.803 (inactive)

SMILES: O=C1C(=O)c2ccccc2C(O)=C1C1CCC(c2ccc(Cl)cc2)CC1 (configuration not stated) [Atovaquone] (20 µM)
- growth [1]: 1.24
- growth (Escherichia coli IAI1 [2]): 1.02
- growth [3]: 1.07
- fold change of Histamine concentration [5]: 1.01 (inactive)
- fold change of Tryptamine concentration [6]: 0.793 (inactive)
- fold change of Tryptamine concentration [7]: 0.753 (active)
- fold change of Putrescine concentration (Escherichia coli IAI1 [8]): 0.973 (inactive)
- fold change of Putrescine concentration [9]: 1.03 (inactive)
- fold change of Cadaverine concentration (Escherichia coli IAI1 [10]): 0.989 (inactive)
- fold change of Cadaverine concentration [11]: 1 (inactive)
- fold change of 2-Phenylethylamine concentration [12]: 0.747 (active)

SMILES: COc1ccc([C@@H]2Sc3ccccc3N(CCN(C)C)C(=O)[C@@H]2OC(C)=O)cc1 [Diltiazem hydrochloride] (20 µM)
- growth [1]: 1.13
- growth (Escherichia coli IAI1 [2]): 1.02
- growth [3]: 0.994
- growth [4]: 1.01
- fold change of Histamine concentration [5]: 1.07 (inactive)
- fold change of Tryptamine concentration [6]: 1.03 (inactive)
- fold change of Tryptamine concentration [7]: 1.01 (inactive)
- fold change of Putrescine concentration (Escherichia coli IAI1 [8]): 0.982 (inactive)
- fold change of Putrescine concentration [9]: 1.02 (inactive)
- fold change of Cadaverine concentration (Escherichia coli IAI1 [10]): 0.985 (inactive)
- fold change of Cadaverine concentration [11]: 0.993 (inactive)
- fold change of 2-Phenylethylamine concentration [12]: 0.971 (inactive)

SMILES: NC(=O)c1cc[n+](CC2=C(C(=O)O)N3C(=O)[C@@H](NC(=O)C(c4ccccc4)S(=O)(=O)[O-])[C@H]3SC2)cc1 (some centres not stated) [Cefsulodin Sodium Salt Hydrate] (20 µM)
- growth [1]: 0.555
- growth (Escherichia coli IAI1 [2]): 1.04
- growth [3]: 1.02
- fold change of Histamine concentration [5]: 1.03 (inactive)
- fold change of Tryptamine concentration [6]: 0.838 (inactive)
- fold change of Tryptamine concentration [7]: 0.779 (inactive)
- fold change of Putrescine concentration (Escherichia coli IAI1 [8]): 1.06 (inactive)
- fold change of Putrescine concentration [9]: 0.997 (inactive)
- fold change of Cadaverine concentration (Escherichia coli IAI1 [10]): 1.1 (inactive)
- fold change of Cadaverine concentration [11]: 0.992 (inactive)
- fold change of 2-Phenylethylamine concentration [12]: 0.836 (inactive)

SMILES: Cc1c(OCC(F)(F)F)ccnc1C[S+]([O-])c1nc2ccccc2[nH]1 (configuration not stated) [Lansoprazole] (20 µM)
- growth [1]: 1
- growth (Escherichia coli IAI1 [2]): 1.06
- growth [3]: 1.01
- growth [4]: 1.02
- fold change of Histamine concentration [5]: 1.03 (inactive)
- fold change of Tryptamine concentration [6]: 1.02 (inactive)
- fold change of Tryptamine concentration [7]: 0.974 (inactive)
- fold change of Putrescine concentration (Escherichia coli IAI1 [8]): 1.03 (inactive)
- fold change of Putrescine concentration [9]: 1.01 (inactive)
- fold change of Cadaverine concentration (Escherichia coli IAI1 [10]): 1.03 (inactive)
- fold change of Cadaverine concentration [11]: 1.01 (inactive)
- fold change of 2-Phenylethylamine concentration [12]: 0.971 (inactive)

SMILES: C[C@@H]1CN(c2c(F)c(N)c3c(=O)c(C(=O)O)cn(C4CC4)c3c2F)C[C@H](C)N1 [Sparfloxacin] (20 µM)
- growth [1]: 0.0221
- growth (Escherichia coli IAI1 [2]): 0.0499
- growth [3]: 0.286
- fold change of Histamine concentration [5]: 0.286 (active)
- fold change of Tryptamine concentration [6]: 0.0593 (active)
- fold change of Tryptamine concentration [7]: 0.763 (active)
- fold change of Putrescine concentration (Escherichia coli IAI1 [8]): 0.942 (inactive)
- fold change of Putrescine concentration [9]: 1.16 (inactive)
- fold change of Cadaverine concentration (Escherichia coli IAI1 [10]): 0.264 (active)
- fold change of Cadaverine concentration [11]: 0.973 (inactive)
- fold change of 2-Phenylethylamine concentration [12]: 0.829 (inactive)

SMILES: CS(=O)(=O)Nc1ccc([N+](=O)[O-])cc1Oc1ccccc1 [Nimesulide] (20 µM)
- growth [1]: 1.01
- growth (Escherichia coli IAI1 [2]): 0.991
- growth [3]: 1.03
- fold change of Histamine concentration [5]: 1.07 (inactive)
- fold change of Tryptamine concentration [6]: 0.973 (inactive)
- fold change of Tryptamine concentration [7]: 0.972 (inactive)
- fold change of Putrescine concentration (Escherichia coli IAI1 [8]): 1.01 (inactive)
- fold change of Putrescine concentration [9]: 1.01 (inactive)
- fold change of Cadaverine concentration (Escherichia coli IAI1 [10]): 1 (inactive)
- fold change of Cadaverine concentration [11]: 0.991 (inactive)
- fold change of 2-Phenylethylamine concentration [12]: 0.905 (inactive)

SMILES: CC1CCc2cc(F)cc3c(=O)c(C(=O)O)cn1c23 (configuration not stated) [Flumequine] (20 µM)
- growth [1]: 0.015
- growth (Escherichia coli IAI1 [2]): 0.0532
- growth [3]: 0.404
- growth [4]: 0.706
- fold change of Histamine concentration [5]: 0.301 (active)
- fold change of Tryptamine concentration [6]: 0.0425 (active)
- fold change of Tryptamine concentration [7]: 0.989 (inactive)
- fold change of Putrescine concentration (Escherichia coli IAI1 [8]): 0.679 (active)
- fold change of Putrescine concentration [9]: 1.13 (inactive)
- fold change of Cadaverine concentration (Escherichia coli IAI1 [10]): 0.209 (active)
- fold change of Cadaverine concentration [11]: 0.975 (inactive)
- fold change of 2-Phenylethylamine concentration [12]: 0.952 (inactive)

SMILES: CCC(C)(C)C(=O)O[C@H]1C[C@@H](C)C=C2C=C[C@H](C)[C@H](CC[C@@H]3C[C@@H](O)CC(=O)O3)[C@H]21 [Simvastatin] (20 µM)
- growth [1]: 1.01
- growth (Escherichia coli IAI1 [2]): 1.05
- growth [3]: 1.25
- fold change of Histamine concentration [5]: 0.919 (inactive)
- fold change of Tryptamine concentration [6]: 0.967 (inactive)
- fold change of Tryptamine concentration [7]: 0.995 (inactive)
- fold change of Putrescine concentration (Escherichia coli IAI1 [8]): 1 (inactive)
- fold change of Putrescine concentration [9]: 1.03 (inactive)
- fold change of Cadaverine concentration (Escherichia coli IAI1 [10]): 1 (inactive)
- fold change of Cadaverine concentration [11]: 1.03 (inactive)
- fold change of 2-Phenylethylamine concentration [12]: 0.991 (inactive)

SMILES: Cc1c(C)c2c(c(C)c1O)CCC(C)(COc1ccc(CC3SC(=O)NC3=O)cc1)O2 (configuration not stated) [Troglitazone] (20 µM)
- growth [1]: 1.31
- growth (Escherichia coli IAI1 [2]): 0.981
- growth [3]: 1.1
- fold change of Histamine concentration [5]: 0.914 (inactive)
- fold change of Tryptamine concentration [6]: 0.721 (active)
- fold change of Tryptamine concentration [7]: 0.696 (active)
- fold change of Putrescine concentration (Escherichia coli IAI1 [8]): 1.01 (inactive)
- fold change of Putrescine concentration [9]: 0.995 (inactive)
- fold change of Cadaverine concentration (Escherichia coli IAI1 [10]): 1.01 (inactive)
- fold change of Cadaverine concentration [11]: 1.01 (inactive)
- fold change of 2-Phenylethylamine concentration [12]: 0.777 (active)

SMILES: COc1cc(Cc2cnc(N)nc2N)cc(OC)c1OC [Trimethoprim] (20 µM)
- growth [1]: 1.03
- growth (Escherichia coli IAI1 [2]): 0.272
- growth [3]: 0.472
- fold change of Histamine concentration [5]: 0.522 (active)
- fold change of Tryptamine concentration [6]: 0.974 (inactive)
- fold change of Tryptamine concentration [7]: 0.895 (inactive)
- fold change of Putrescine concentration (Escherichia coli IAI1 [8]): 0.829 (inactive)
- fold change of Putrescine concentration [9]: 1.22 (inactive)
- fold change of Cadaverine concentration (Escherichia coli IAI1 [10]): 1.78 (active)
- fold change of Cadaverine concentration [11]: 1 (inactive)
- fold change of 2-Phenylethylamine concentration [12]: 0.84 (inactive)
